Results as given in the supplement of paper PMC6555819.

What was measured:
Test in all cases: PBM binding z-score (relative to random genomic background probes); higher = stronger binding; sequences stand for … in GC…GCGATTGACAGCGTAGAATGAAGG
[1] = tested on: FXR:RXRa (NR concentration 270 nM, RXRa partner concentration 90 nM)
Method in brief: (§1)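 Antibodies against each partner of ligand-free nuclear receptor dimers (one per run) detected binding on custom Agilent 4×180K protein-binding microarrays after 1 h incubation. The double-stranded probes had 34-nt variable regions carrying direct-repeat seeds, single-nucleotide variants, half-site ablations and random human genomic background sequences. Binding z-scores, from regression-normalized fluorescence, use the random background probes as reference.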

[2] = tested on: LXRa:RXRa (NR concentration 270 nM, RXRa partner concentration 90 nM)
Method in brief: as §1

[3] = tested on: LXRa homodimer (NR concentration 270 nM)
Method in brief: as §1

[4] = tested on: LXRb:RXRa (NR concentration 270 nM, RXRa partner concentration 90 nM)
Method in brief: as §1

[5] = tested on: LXRb homodimer (NR concentration 270 nM)
Method in brief: as §1

[6] = tested on: PPARa:RXRa (NR concentration 270 nM, RXRa partner concentration 90 nM)
Method in brief: as §1

[7] = tested on: PPARg:RXRa (NR concentration 180 nM, RXRa partner concentration 90 nM)
Method in brief: as §1

[8] = tested on: PPARg:RXRa 270nM:90nM, anti-RXR (NR concentration 270 nM, RXRa partner concentration 90 nM)
Method in brief: as §1

[9] = tested on: PPARg:RXRa 30nM:10nM, anti-RXR (NR concentration 30 nM, RXRa partner concentration 10 nM)
Method in brief: as §1

[10] = tested on: PPARg:RXRa 90nM:30nM, anti-RXR (NR concentration 90 nM, RXRa partner concentration 30 nM)
Method in brief: as §1

[11] = tested on: PPARg:RXRa DBDmut IVT, anti-RXR (DBD mutation: RXRa K156A/R161A, NR concentration 270 nM, RXRa partner concentration 90 nM)
Method in brief: as §1

[12] = tested on: PPARg:RXRa IVT, anti-PPARg (NR concentration 270 nM, RXRa partner concentration 90 nM)
Method in brief: as §1

[13] = tested on: PPARg DBDmut:RXRa IVT, anti-PPARg (DBD mutation: PPARg1 K132A/R137A, NR concentration 270 nM, RXRa partner concentration 90 nM)
Method in brief: as §1

[14] = tested on: PPARg DBDmut IVT, anti-PPARg (DBD mutation: PPARg1 K132A/R137A, NR concentration 270 nM)
Method in brief: as §1

[15] = tested on: PPARg homodimer (NR concentration 180 nM)
Method in brief: as §1

[16] = tested on: PXR:RXRa (NR concentration 270 nM, RXRa partner concentration 90 nM)
Method in brief: as §1

[17] = tested on: PXR homodimer (NR concentration 270 nM)
Method in brief: as §1

[18] = tested on: RARa:RXR (NR concentration 270 nM, RXRa partner concentration 90 nM)
Method in brief: as §1

[19] = tested on: RARa homodimer (NR concentration 270 nM)
Method in brief: as §1

[20] = tested on: RARb:RXRa (NR concentration 270 nM, RXRa partner concentration 90 nM)
Method in brief: as §1

Row | Sequence | PBM binding z-score [1] | PBM binding z-score [2] | PBM binding z-score [3] | PBM binding z-score [4] | PBM binding z-score [5] | PBM binding z-score [6] | PBM binding z-score [7] | PBM binding z-score [8] | PBM binding z-score [9] | PBM binding z-score [10] | PBM binding z-score [11] | PBM binding z-score [12] | PBM binding z-score [13] | PBM binding z-score [14] | PBM binding z-score [15] | PBM binding z-score [16] | PBM binding z-score [17] | PBM binding z-score [18] | PBM binding z-score [19] | PBM binding z-score [20]
1 | CCTTACGGGTCACGACGTTATAGCACGACGAGCG | 6.55 | 4.13 | 0.322 | 3.66 | 0.374 | 5.69 | 6.15 | 5.93 | 2.65 | 4.97 | 3.85 | 4.92 | 0.866 | 0.177 | 1.83 | 3.57 | 0.0826 | 4.61 | 1.39 | 4.34
2 | TAGCCTAGGTCATTGAGGGGCCAGTATAGAAAGC | 4.54 | 3.48 | 0.272 | 2.84 | 1.08 | 3.67 | 2.08 | 2.48 | 0.353 | 1.49 | 1.9 | 2.84 | 0.198 | 0.125 | 2.84 | 2.36 | -0.0238 | 3.39 | -0.506 | 3.93
3 | GCTATTAGTTGAAAGGGCAACGGAATGATTCTCG | 0.364 | 0.524 | 0.225 | 0.73 | -0.171 | 2.5 | 2.45 | 4.33 | 2.24 | 4.02 | 0.701 | 0.992 | 1.04 | 0.361 | 0.8 | 0.606 | 0.255 | 1.19 | 0.995 | 1.93
4 | GCAGAAAGGTGAAACGCAGGTAACTCAGGGTGGC | 1.58 | 1.62 | -0.633 | 0.912 | -1.18 | 3.5 | 1.57 | 2.32 | -0.0918 | 1.39 | 3.02 | 2.42 | -0.00989 | -0.405 | 0.213 | 0.633 | -0.804 | 1.9 | -0.501 | 2.88
5 | TCATATAGCTAAAAGGTGAAAGTCGGTGTGGTAA | 0.855 | 1.02 | 0.0787 | 1.2 | -0.577 | 2.26 | 0.863 | 2.94 | 3.25 | 3.08 | 2.08 | 0.996 | 0.333 | 0.116 | 0.824 | 0.793 | 0.353 | 1.37 | 0.703 | 1.5
6 | CCTTACGGGTCACTGGCAGGTTATAGCATTTGGA | 5.13 | 4.36 | 0.174 | 3.52 | -0.315 | 5.15 | 4.06 | 4.83 | 1.9 | 3.26 | 2.85 | 3.68 | 0.22 | 1.16 | 3.67 | 4.02 | 0.0403 | 5.02 | 0.895 | 3.99
7 | AGTCAAAGTTCAGGGCGAGGTAACGTAAAGCACG | 4.49 | 4.03 | 1.39 | 2.27 | 0.321 | 3.75 | 5.2 | 5.24 | 1.76 | 4.08 | 0.0616 | 2.24 | -0.0376 | 0.418 | 2.91 | 3.19 | 1.1 | 2.93 | 1.23 | 4.49
8 | CCGACTGGGGCAAGGTTACCATCACGCACAGCCA | 0.162 | 0.447 | -0.106 | 0.674 | -1.14 | 1.79 | 2.72 | 3.61 | 0.851 | 2.78 | 3.35 | 3.48 | -0.952 | -0.665 | 0.946 | 0.175 | 0.0478 | 0.822 | -0.0498 | 1.5
9 | CCTAGTTGGTCAGGAGGTCTCACACCGGATATGA | 0.237 | 0.219 | 0.125 | -0.00774 | -0.246 | 0.135 | 0.469 | 0.772 | -0.0549 | 0.338 | 0.196 | 1.02 | -0.277 | 0.59 | 1.25 | -0.0259 | 0.521 | 0.0681 | 1.06 | 0.838
10 | ACAGACAGGTGAGTGAAGGTACCTCAGCTGGACG | -0.587 | -0.527 | -0.687 | -0.78 | -0.777 | -0.49 | 0.476 | -0.227 | -0.761 | -0.682 | 0.368 | 0.143 | -0.279 | -0.459 | -0.919 | -0.854 | -0.592 | -0.657 | -1.02 | 0.213
11 | CCTACTGGGCCAAAAAGGACATTGATGCCGATAA | -0.363 | -0.495 | -0.28 | -0.539 | -0.727 | -0.00322 | 1.04 | 1.6 | 0.0632 | 1.17 | 3.5 | 2.63 | -0.447 | 0.0111 | 0.363 | -0.396 | 0.177 | -0.191 | 0.526 | 0.68
12 | ATATGTTGGTTACATCCGGGTCATTCAGGCTATG | 1.39 | 1.84 | 0.976 | 2.03 | 1.13 | 2.43 | 1.07 | 1.17 | 0.492 | 0.873 | 1.41 | 2.24 | 1.25 | 1.54 | 1.46 | 2.51 | 1.42 | 2.55 | 1.23 | 1.62
13 | CGTCCAAGGTCGGAGAGGTCAGTGAATGCCGAGT | 2.9 | 3.06 | 1.09 | 2.53 | -0.761 | 3.1 | 0.524 | 2.01 | 0.133 | 1.16 | 0.725 | 1.17 | -0.739 | -1.35 | 1.93 | 4.6 | 7.89 | 3.59 | 1.21 | 3.76
14 | TCATATAGGTAAACAGGTGAAAGTACGTAAGTTA | 1.36 | 1.03 | 0.233 | 1.26 | 0.199 | 2.74 | 4.09 | 4.04 | 4.33 | 4.17 | 4.97 | 4.72 | 2.79 | 1.19 | 1.65 | 0.938 | 0.715 | 1.22 | 1.42 | 0.779
